# Values joined by “and” are separate entries in the source; they are usually repeats but may differ in a detail not shown here. Equal entries are not always repeated. The source holds several records for some structures; these can differ, active in one and inactive in another. Active and inactive are the calls of the source. Rule as the data show it, unless noted: active = parasite load remaining mostly below about 12% (no sharp cut-off); inactive = mostly above about 10%.
# Legend:
# [1] = liver-stage malaria parasite growth inhibition, primary screen, cell-based, HepG2, luciferase luminescence, HepG2 viability (AID 624349);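 also: 100% = mean of DMSO negative control wells on the same plate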; conditions: P. berghei liver stage in HepG2, luciferase luminescence, concentration not given here; parasite load remaining: stronger effect = lower value; viability: measured here: HepG2 viability without parasites
# [2] = stimulators of nuclear beta-catenin in C2C12, primary screen, imaging, WNT3A-conditioned medium, mouse C2C12, NPC library (AID 1117326; in the data active = nuclear beta-catenin stimulation mostly above about 4.2%, no sharp cut-off; inactive = mostly below about 10%; also: reference of the scale not given here); conditions: stronger effect = higher value
Structure (SMILES),parasite load remaining [1],viability [1],nuclear beta-catenin stimulation ([2]; at 10 µM),"nuclear beta-catenin stimulation ([2]; stimulation, at 2 µM) [%]"
COc1ncnc(NS(=O)(=O)c2ccc(N)cc2)c1OC,74.2% (inactive) and 31.5% (inactive) and 37.8% (inactive),68.7% and 97% and 73.5%,4.7% (inactive),3.5
CO[C@@]1(NC(=O)C(C(=O)O)c2ccc(O)cc2)C(=O)N2C(C(=O)O)=C(CSc3nnnn3C)CO[C@@H]21 (stereo partly specified),95.7% (inactive) and 71.7% (inactive),77.5% and 90.5%,1.6% (inactive),-0.2
Cn1c([N+](=O)[O-])cnc1COC(N)=O,74.3% (inactive) and 117% (inactive) and 35.4% (inactive),101% and 70.6% and 91.7%,0.1% (inactive),0.6
CCC[C@H](N[C@@H](C)C(=O)N1[C@H](C(=O)O)C[C@@H]2CCCC[C@@H]21)C(=O)OCC,98.2% (inactive) and 68.9% (inactive) and 42.7% (inactive),70.3% and 83% and 98.6%,1.3% (inactive),0.5
O=C1c2c(O)cccc2Cc2cccc(O)c21,94% (inactive) and 68.1% (inactive),73% and 78.8%,-3.3% (inactive),-2
CC(N)CCCC(C)(C)O (stereo unspecified),31.8% (inactive) and 120% (inactive) and 114% (inactive),50.3% and 90.2% and 93.5%,2.3% (inactive),1.6
O=C1OC(c2ccc(O)cc2)(c2ccc(O)cc2)c2ccccc21,95% (inactive) and 84.8% (inactive),73.9% and 95.1%,1.3% (inactive),0
CO[C@@H]1[C@@H](OC(N)=O)[C@@H](O)[C@H](Oc2ccc3c(O)c(NC(=O)c4ccc(O)c(CC=C(C)C)c4)c(=O)oc3c2C)OC1(C)C,96.3% (inactive) and 84% (inactive),73.9% and 88.8%,-0.7% (inactive),1.5
CCCCC1C(=O)N(c2ccccc2)N(c2ccc(O)cc2)C1=O (stereo unspecified),75.4% (inactive) and 73.9% (inactive) and 45.8% (inactive),80.4% and 71.7% and 90.8%,66.2% (active),2.3
CC(C)N=C(N)/N=C(\N)Nc1ccc(Cl)cc1,38.3% (inactive) and -0.12% (active),66.1% and 93.4%,1.1% (inactive),0.3
C[C@@H]1CN(c2c(F)c(N)c3c(=O)c(C(=O)O)cn(C4CC4)c3c2F)C[C@H](C)N1,16.6% (inactive),70%,-1.1% (inactive),-1.1
COc1ccc(NS(=O)(=O)c2ccc(N)cc2)nn1,118% (inactive) and 103% (inactive) and 48% (inactive),101% and 69.5% and 83.6%,-1.8% (inactive),2.2
COc1ccc2cc1Oc1ccc(cc1)C[C@H]1c3c(cc4c(c3Oc3cc5c(cc3OC)CCN(C)[C@@H]5C2)OCO4)CCN1C,105% (inactive),82.3%,64.7% (active),7.1
CC[N+](C)(C)Cc1ccccc1Br,80.1% (inactive),101%,-0.9% (inactive),0.3
Nc1ccc(C(=O)NCC(=O)O)cc1,103% (inactive) and 157% (inactive) and 40.5% (inactive),101% and 82% and 89.7%,0.5% (inactive),1.4
CCN(CC)CCNC(=O)c1cc(Br)c(N)cc1OC,69.3% (inactive) and 155% (inactive),93.9% and 89.2%,3.8% (inactive),-1
O=C(O)P(=O)(O)O,127% (inactive) and 15.8% (inactive),69.2% and 92.6%,0.2% (inactive),-0.8
COc1ccc(-c2cc(C(F)F)nn2-c2ccc(S(N)(=O)=O)cc2)cc1F,70.5% (inactive),97.2%,4% (inactive),0.7
Cc1ccc(C(=O)C(C)CN2CCCCC2)cc1 (stereo unspecified),97.6% (inactive),70.5%,1.5% (inactive),4.3
CC(=O)OCC1=C(C(=O)O)N2C(=O)[C@@H](NC(=O)CSc3ccncc3)[C@H]2SC1,79.7% (inactive) and 64.8% (inactive),79.3% and 105%,-0.8% (inactive),1.1
O=P(O)(O)C(O)(Cc1cccnc1)P(=O)(O)O,12.3% (inactive) and 1.41% (inactive),96.3% and 95%,-1.2% (inactive),-0.8
O=C1c2cccc(O)c2C(=O)c2c(O)cccc21,32.6% (inactive),96.2%,-0.6% (inactive),8.2
O=C(COc1ccc(Cl)cc1)N1CCN(Cc2ccc3c(c2)OCO3)CC1,33.6% (inactive) and 155% (inactive) and 109% (inactive),49.1% and 91.8% and 89.5%,1% (inactive),-0.3
O=C(O)c1ccccc1OP(=O)(O)O,79.1% (inactive) and 102% (inactive),101% and 71.6%,0.8% (inactive),2.9
OC(CCN1CCCCC1)(c1ccccc1)c1ccccc1,89.9% (inactive) and 126% (inactive),98.8% and 84.6%,0.4% (inactive),2.1

Structure (SMILES),parasite load remaining [1],viability [1],nuclear beta-catenin stimulation ([2]; at 10 µM),"nuclear beta-catenin stimulation ([2]; stimulation, at 2 µM) [%]"
CC(N)C(=O)OC(C)(C)Cc1ccc(Cl)cc1 (stereo unspecified),159% (inactive),87.1%,8% (inactive),3.3
O=C(O)CCCC[C@@H]1SC[C@@H]2NC(=O)N[C@@H]21,125% (inactive) and 81.9% (inactive),117% and 77.7%,0.3% (inactive),1.3
O=C(O)c1ccccc1O,90.3% (inactive) and 39.7% (inactive),79.5% and 93.6%,0.5% (inactive),-0.8
Cc1c(NC(C)C)c(=O)n(-c2ccccc2)n1C,102% (inactive) and 160% (inactive),100% and 89.9%,3.6% (inactive),7
CC1CCC(NC(=O)N(CCCl)N=O)CC1 (stereo unspecified),62.2% (inactive) and 25.6% (inactive),87.1% and 108%,5.9% (inactive),4.9
OC[C@H]1O[C@@H](Oc2ccc(O)cc2)[C@H](O)[C@@H](O)[C@@H]1O,102% (inactive),72.2%,-2.1% (inactive),1
O=C(N[C@H](CO)[C@H](O)c1ccc([N+](=O)[O-])cc1)C(Cl)Cl,29.9% (inactive) and 25.5% (inactive),46.7% and 63%,-0.9% (inactive),-0.3
Cc1onc(-c2ccccc2)c1C(=O)N[C@@H]1C(=O)N2[C@@H]1SC(C)(C)[C@@H]2C(=O)O,27.2% (inactive),72.5%,-2.3% (inactive),0.5
Oc1ccc(OCc2ccccc2)cc1,144% (inactive),102%,2.5% (inactive),1.1
CC(C(=O)O)c1ccc2c(c1)[nH]c1ccc(Cl)cc12 (stereo unspecified),138% (inactive) and 52% (inactive),73.1% and 91.7%,-0.6% (inactive),1.1
O=C(O)[C@@H]1[C@H]2C[C@H]3c4[nH]c5ccccc5c4CCN3C[C@@H]2CC[C@@H]1O,106% (inactive) and 85.7% (inactive),104% and 83.6%,0.4% (inactive),1.8
O=c1oc2c(O)c(O)cc3c(=O)oc4c(O)c(O)cc1c4c23,130% (inactive),65.1%,-1.4% (inactive),2.3
CC(C)NCC(O)c1ccc2ccccc2c1 (stereo unspecified),115% (inactive) and 166% (inactive) and 45.3% (inactive),75% and 89% and 106%,0.7% (inactive),-1.4
Oc1c(Br)cc(Br)c2cccnc12,81.4% (inactive),68.8%,4.7% (inactive),0.1
CC1(C)O[C@@H]2C[C@H]3[C@@H]4CCC5=CC(=O)CC[C@]5(C)[C@@]4(F)[C@@H](O)C[C@]3(C)[C@]2(C(=O)CCl)O1,116% (inactive),97.4%,-0.6% (inactive),0.3
CC1(C)S[C@@H]2[C@H](NC(=O)C(C(=O)O)c3ccccc3)C(=O)N2[C@H]1C(=O)O (stereo partly specified),87.5% (inactive) and 61.7% (inactive),75.2% and 98.9%,-0.3% (inactive),-0.3
CCN1CCCC(OC(=O)C(c2ccccc2)c2ccccc2)C1 (stereo unspecified),78.7% (inactive) and 105% (inactive) and 40.1% (inactive),75.6% and 65.9% and 85.9%,0.6% (inactive),2.6
CC1(C)OC(=O)NC1=O,76.1% (inactive) and 103% (inactive) and 63.9% (inactive),96.6% and 74.2% and 92.6%,1.7% (inactive),2.2
Cc1c(N(C)CS(=O)(=O)O)c(=O)n(-c2ccccc2)n1C,109% (inactive) and 141% (inactive) and 63.8% (inactive),100% and 88.3% and 95.6%,-0.4% (inactive),0.9
Oc1ccc(Cl)c2cccnc12,109% (inactive) and 39.2% (inactive),67.1% and 81.7%,26.2% (inactive),2.1
CCC(Cc1c(I)cc(I)c(N)c1I)C(=O)O (stereo unspecified),85.1% (inactive) and 170% (inactive) and 66.3% (inactive),78.9% and 86.3% and 103%,1.2% (inactive),-1.1
CCCCOC(=O)c1ccc(N)cc1,111% (inactive) and 65.2% (inactive),96.4% and 75.1% and 101%,-0.2% (inactive),1
CCOC(=O)OC(C)OC(=O)[C@@H]1N2C(=O)[C@@H](NC(=O)[C@H](N)c3ccccc3)[C@H]2SC1(C)C (stereo partly specified),83% (inactive) and 78.3% (inactive),104% and 79.2%,1.2% (inactive),2.5
CN(C)c1ccc(C(=C2C=CC(=[N+](C)C)C=C2)c2ccc(N(C)C)cc2)cc1,-0.57% (inactive) and -0.18% (inactive),16.5% and 0%,1% (inactive),28.6

# From PubChem BioAssay
